The values below come from PubChem BioAssay AID1347074 (Center for Chemical Genomics, University of Michigan, 2019).

Screen size: about 47,000 compounds; about 2,800 (6%) were called active. Shown is part of a subset that was picked to be rich in actives. A number with no mark means an inactive call. Cut-off read from the data, not from the text of the source: active = z-score above about 3 (passing the limit was not always enough); inactive = the rest.

For this test, the target named is Endoribonuclease Dicer (Homo sapiens) (UniProt Q9UPY3). The test is described as follows: Dicer cleavage of pre-miR-21 blockers – biochemical, cat-ELCCA, chemiluminescence, primary screen (AID 1347074).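 Note: plate controls were vehicle for no effect and no enzyme for full effect; higher signal means more uncleaved substrate so more Dicer inhibition.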 Conditions: cat-ELCCA pre-miR-21 Dicer processing, at 25 µM, active compounds read high.
Chain of Endoribonuclease Dicer (Homo sapiens) (Q9UPY3 whole entry, looked up): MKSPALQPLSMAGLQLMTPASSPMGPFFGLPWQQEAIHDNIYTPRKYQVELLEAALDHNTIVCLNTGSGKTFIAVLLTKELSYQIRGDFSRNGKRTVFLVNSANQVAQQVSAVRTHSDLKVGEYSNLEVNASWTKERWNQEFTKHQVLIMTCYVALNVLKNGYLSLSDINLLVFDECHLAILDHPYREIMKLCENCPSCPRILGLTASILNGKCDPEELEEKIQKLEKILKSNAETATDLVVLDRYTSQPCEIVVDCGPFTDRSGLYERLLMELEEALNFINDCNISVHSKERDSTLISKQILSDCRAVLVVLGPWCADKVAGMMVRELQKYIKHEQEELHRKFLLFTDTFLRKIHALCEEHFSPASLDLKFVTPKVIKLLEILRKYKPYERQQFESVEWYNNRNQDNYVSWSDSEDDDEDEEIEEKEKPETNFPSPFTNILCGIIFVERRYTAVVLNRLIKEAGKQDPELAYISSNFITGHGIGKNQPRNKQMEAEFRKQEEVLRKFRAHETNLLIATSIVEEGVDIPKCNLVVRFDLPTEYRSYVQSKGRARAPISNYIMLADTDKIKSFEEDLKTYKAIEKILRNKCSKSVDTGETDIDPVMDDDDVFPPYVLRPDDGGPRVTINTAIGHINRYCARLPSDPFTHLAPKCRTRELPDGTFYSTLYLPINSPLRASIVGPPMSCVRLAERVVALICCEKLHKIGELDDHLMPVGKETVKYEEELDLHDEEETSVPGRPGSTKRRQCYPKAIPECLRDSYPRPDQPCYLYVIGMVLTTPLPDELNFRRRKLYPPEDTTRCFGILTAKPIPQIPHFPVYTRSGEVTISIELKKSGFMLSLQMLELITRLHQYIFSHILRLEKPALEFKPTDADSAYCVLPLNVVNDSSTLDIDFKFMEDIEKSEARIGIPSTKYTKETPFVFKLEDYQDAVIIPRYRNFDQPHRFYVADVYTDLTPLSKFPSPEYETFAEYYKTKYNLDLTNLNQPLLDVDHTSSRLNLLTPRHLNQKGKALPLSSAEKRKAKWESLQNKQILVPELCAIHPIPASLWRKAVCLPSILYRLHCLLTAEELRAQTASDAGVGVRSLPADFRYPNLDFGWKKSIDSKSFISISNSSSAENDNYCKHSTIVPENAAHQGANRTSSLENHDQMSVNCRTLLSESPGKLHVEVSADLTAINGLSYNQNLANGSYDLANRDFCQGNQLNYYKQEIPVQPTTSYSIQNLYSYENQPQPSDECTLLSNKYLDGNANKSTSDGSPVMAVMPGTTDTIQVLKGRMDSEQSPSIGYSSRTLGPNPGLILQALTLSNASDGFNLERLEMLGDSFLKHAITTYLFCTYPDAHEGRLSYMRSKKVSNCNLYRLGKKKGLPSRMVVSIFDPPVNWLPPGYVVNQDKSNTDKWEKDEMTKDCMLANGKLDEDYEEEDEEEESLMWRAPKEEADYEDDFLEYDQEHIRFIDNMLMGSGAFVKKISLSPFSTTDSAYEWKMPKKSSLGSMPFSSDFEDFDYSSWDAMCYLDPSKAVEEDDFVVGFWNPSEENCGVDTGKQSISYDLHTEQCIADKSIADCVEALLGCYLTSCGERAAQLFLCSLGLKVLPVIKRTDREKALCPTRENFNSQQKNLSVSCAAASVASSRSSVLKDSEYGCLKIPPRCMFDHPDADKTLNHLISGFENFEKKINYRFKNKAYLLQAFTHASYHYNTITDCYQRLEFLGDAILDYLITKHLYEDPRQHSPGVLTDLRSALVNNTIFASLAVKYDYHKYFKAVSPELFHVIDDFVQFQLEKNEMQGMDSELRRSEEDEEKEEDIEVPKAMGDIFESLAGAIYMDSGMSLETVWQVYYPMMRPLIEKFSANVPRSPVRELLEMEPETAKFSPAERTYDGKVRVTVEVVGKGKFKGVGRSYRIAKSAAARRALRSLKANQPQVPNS
Take `CCOc1c(Br)cc(CNCCc2c[nH]c3ccccc23)cc1OC`: the z-score is 6.45 (active). With `CN(C)C(=O)Oc1nnc(SCCS(=O)(=O)c2ccc(F)cc2)n1C1CC1`, the z-score was -1.56. For `Cc1cccc(-c2nc(C)cc(OC(=O)N(C)C)n2)c1`, the z-score was -0.47. Turning to `Fc1ccccc1CN1CCN(Cc2ccc3c(c2)OCO3)CC1`, the z-score was -0.5.

`CC[N+]1(C)CCCC(OC(=O)C(O)(c2ccccc2)c2ccccc2)C1` (stereo not given): the z-score was -0.07.
